FBW7 activator: human FBW7 E3 ligase activation, primary screen; Q969H0; AlphaScreen FBW7–phospho-cyclin E peptide binding, activator screen; normalized activity (activation), % at 26.1 µM; 0.13% of 650,000 active; AID 1259310; in the data active = normalized activity above about 1.9%;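 note: purified mutant Fbw7 with reduced substrate affinity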
TEAD-YAP block: TEAD-YAP interaction inhibition | 1.4% of 640,000 active | inhibition, % at 9.12 µM | HEK-TIYL cells, TEAD-Gal4/YAP UAS-luciferase luminescence; in the data active = inhibition above about 32%
MITF inh: inhibitors of human MITF; O75030; 0.91% of 650,000 active; AlphaScreen MITF homodimerization, bead proximity signal; inhibition, % at 2.6 µM; AID 1259374; in the data active = inhibition above about 50%
Target sequence (O75030 whole entry, looked up): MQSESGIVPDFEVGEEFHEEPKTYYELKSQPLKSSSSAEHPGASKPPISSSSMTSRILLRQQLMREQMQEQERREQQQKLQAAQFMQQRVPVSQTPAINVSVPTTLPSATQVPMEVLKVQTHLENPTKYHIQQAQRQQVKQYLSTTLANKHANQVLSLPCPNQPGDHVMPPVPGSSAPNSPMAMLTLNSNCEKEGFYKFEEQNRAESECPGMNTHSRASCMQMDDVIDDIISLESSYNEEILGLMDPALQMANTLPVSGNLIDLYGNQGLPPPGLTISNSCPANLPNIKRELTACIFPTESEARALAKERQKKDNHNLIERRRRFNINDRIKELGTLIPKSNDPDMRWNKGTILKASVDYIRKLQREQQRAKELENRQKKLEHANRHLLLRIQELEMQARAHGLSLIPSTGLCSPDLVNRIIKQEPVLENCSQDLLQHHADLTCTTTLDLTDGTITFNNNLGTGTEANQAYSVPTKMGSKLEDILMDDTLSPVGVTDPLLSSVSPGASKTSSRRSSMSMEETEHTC
GPR151 activ: human GPR151 activation; PathHunter beta-arrestin GPR151 cells, luminescence; activation, % at 11.2 µM; AID 1508602; Q8TDV0; 1% of 650,000 active; in the data active = activation above about 4.9%
MITF confirm: human MITF inhibition, confirmation. AID 1259372. shares compounds with MITF inh. AlphaScreen MITF homodimerization, biotin/His-MITF beads. 16% of 4,700 active. inhibition, % at 2.6 µM;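 active = inhibition above a cutoff derived from the DMSO control wells, cut at about 28% in these data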;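 note: inhibitors lower the bead chemiluminescence by keeping MITF from dimerizing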
AS interf DR: optically interferes with AlphaScreen signal in dose response | IC50, µM | 6% of 480 active | AlphaScreen optical interference counterscreen, cell-free | shares compounds with MITF inh; call rule not given here
AS interf ctr: optically interferes with AlphaScreen signal; AID 1259376; inhibition, % at 2.6 µM; LysRS AlphaScreen counterscreen, signal interference, triplicate; 7.6% of 4,700 active; shares compounds with MITF inh;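 active = inhibition above a cutoff derived from the DMSO control wells, cut at about 30% in these data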
Each line names hits and unclear results; the compound was inactive in the other large screens (follow-up assays come after a bar, where shown). The list is not random: actives were taken first. Their share in the collection is about 3.4%.

COc1ccc(O)c(CN2CCN(Cc3cccc(Cl)c3)CC2)c1	none
O=[N+]([O-])c1ccc([As](=O)(O)O)cc1	none
COc1ccc(CN2CCN(C(=O)COc3ccccc3)CC2)cc1OC	none
COc1ccc(CN2CCN(C)CC2)c(OC)c1OC	none
CCC(=O)N1CC(=O)Nc2ccc(Br)cc2C1c1ccccc1 (stereo not drawn)	none
Fc1ccc(CN2CCN(c3ccc(Cl)cc3)CC2)cc1	none
O=C(O)CSc1cc(Cl)c2nonc2c1[N+](=O)[O-]	MITF inh 87 | MITF confirm 85 | AS interf DR inactive | AS interf ctr inactive
CCN(CC(=O)Nc1ccc(Br)cc1)CC(=O)Nc1ccc(C#N)c(Cl)c1	MITF inh 85 | MITF confirm inactive | AS interf ctr inactive
CCOC(=O)c1ccc(NC(=O)CCc2nc(C3=CCN(C)CC3)no2)cc1	FBW7 activator 3.4, MITF inh 62 | MITF confirm 69 | AS interf ctr 38
COc1ccccc1CN1CCN(Cc2ccc(F)cc2)CC1	MITF inh 81 | MITF confirm inactive | AS interf ctr inactive
CCOC(=O)C1C2NC(=S)N(CCc3ccccc3)C1(C)Oc1ccc(Br)cc12 (stereo not drawn)	none
O=c1[nH]c(O)c(N=Nc2ccc3c(c2)OCCO3)c(=O)[nH]1	TEAD-YAP block 62.4
CSc1ccc(CN2CCN(Cc3cccc(Cl)c3)CC2)cc1	MITF inh 67 | MITF confirm inactive | AS interf ctr inactive
CC(=O)c1ccc(N2CCN(Cc3cccc(O)c3)CC2)cc1	none
CC(=O)c1ccc(N2CCN(Cc3cccc(Cl)c3)CC2)cc1	none
CN1C(=O)C(=Cc2ccc(-c3cccc(C(=O)O)c3)o2)C(=O)N(C)C1=O	none
CCN1CCN(Cc2cccc(F)c2)CC1	none
O=C1CN=C(c2ccccc2)c2oc3ccccc3c2N1	none
COc1ccc(CN2CCN(Cc3cccc(Cl)c3)CC2)cc1	MITF inh 83 | MITF confirm inactive | AS interf ctr inactive
Cc1cccc(OCC(=O)N2CCN(Cc3ccncc3)CC2)c1	MITF inh 73 | MITF confirm inactive | AS interf ctr inactive
Clc1ccc(CCNCc2ccc3c(c2)OCO3)cc1	none
CN(C)C(=S)SSC(=S)N(C)C	TEAD-YAP block 34.4
Fc1cccc(CN2CCN(Cc3ccccc3F)CC2)c1	MITF inh 70 | MITF confirm inactive | AS interf ctr inactive
OCCN1CCN(Cc2cccc(Cl)c2)CC1	MITF inh 83 | MITF confirm inactive | AS interf ctr inactive
CSc1ccc(CN2CCN(C(=O)COc3ccc(Cl)cc3)CC2)cc1	none
O=C(O)COc1ccccc1/C=C1\C(=O)NC(=O)N(c2ccc(O)cc2)C1=O	MITF inh 75.1
COc1ccc(-c2c(C)c3ccc(OC(=O)N(C)C)cc3oc2=O)cc1OC	none
COc1ccc2c(c1)c(C(=O)NC1CC1)nn2Cc1ccc(S(=O)(=O)N(C)OC)cc1	none
COc1ccc2c(c1)O/C(=C\c1cccc(OC(=O)N(C)C)c1)C2=O	none
COc1ccccc1CN1CCN(C(=O)COc2cccc(C)c2)CC1	MITF inh 80 | MITF confirm inactive | AS interf ctr inactive
COc1cc(OC)c(CN2CCN(C)CC2)cc1Br	MITF inh 62 | MITF confirm inactive | AS interf ctr inactive
CCC(CC)N1CCN(Cc2cc(OC)c(OC)c(OC)c2)CC1	MITF inh 57 | MITF confirm inactive | AS interf ctr inactive
COc1cccc(CN2CCN(C(=O)COc3cccc(C)c3)CC2)c1	MITF inh 57 | MITF confirm inactive | AS interf ctr inactive
O=c1cccc2n1C[C@H]1CNC[C@H]2C1	none
CC(=O)c1ccc(OC(=O)N(C)c2ccccc2)cc1	none
CCCCC[C@H]1C(=O)O[C@H](C)[C@H](NC(=O)c2cccc(NC=O)c2O)C(=O)O[C@@H](C)[C@@H]1OC(=O)CC(C)C	TEAD-YAP block 51.8
Fc1cccc(CN2CCN(Cc3ccccc3)CC2)c1	MITF inh 64 | MITF confirm inactive | AS interf ctr inactive
CCN1CCN(Cc2ccc(OC)cc2OC)CC1	none
CN1CCN(Cc2ccc(O)c3ncccc23)CC1	MITF inh 94 | MITF confirm 106 | AS interf ctr 101
Cc1cccc(CN2CCN(Cc3cccc(F)c3)CC2)c1	MITF inh 76 | MITF confirm inactive | AS interf ctr inactive
COc1ccc(CC2C(=O)N(C)C(=O)N(C)C2=O)cc1	none
O=C(COc1ccc(Br)cc1)N1CCN(Cc2ccc3c(c2)OCO3)CC1	MITF inh 64 | MITF confirm inactive | AS interf ctr inactive
O=[N+]([O-])c1ccc(Br)c2c1no[n+]2[O-]	MITF inh 74 | MITF confirm 73 | AS interf DR inactive | AS interf ctr inactive
O=C1/C(=C\c2ccccc2)N2CCC1CC2	none
CN1CCN(Cc2c(O)ccc3ccccc23)CC1	none
CCc1ccc(CN2CCN(Cc3ccc(F)cc3)CC2)cc1	MITF inh 57 | MITF confirm inactive | AS interf ctr inactive
COc1cc(CN2CCN(C(C)C)CC2)cc(OC)c1OC	MITF inh 82 | MITF confirm inactive | AS interf ctr inactive
Cc1cccc(CN2CCN(Cc3ccc(Cl)cc3)CC2)c1	MITF inh 59 | MITF confirm inactive | AS interf ctr inactive
CN1CCN(CC#CCOc2ccc(Cl)cc2)CC1	MITF inh 54 | MITF confirm inactive | AS interf ctr inactive
O=c1[nH]c(=S)[nH]c(O)c1N=Nc1ccc2c(c1)OCCO2	none
CCOc1ccc(CN2CCN(Cc3ccccc3F)CC2)cc1	MITF inh 75 | MITF confirm inactive | AS interf ctr inactive
COc1ccccc1CN1CCN(Cc2ccc(Cl)cc2)CC1	MITF inh 73 | MITF confirm inactive | AS interf ctr inactive
CCC(C)N1CCN(Cc2ccc3c(c2)OCO3)CC1 (stereo not drawn)	MITF inh 71 | MITF confirm inactive | AS interf ctr inactive
COc1cc(CN2CCN(CCO)CC2)cc(OC)c1OC	none
CCc1ccc(CN2CCN(Cc3cccc(F)c3)CC2)cc1	MITF inh 75 | MITF confirm inactive | AS interf ctr inactive
COc1cc(CN2CCN(C(=O)COc3ccccc3)CC2)cc(OC)c1OC	none
COc1ccc(OCC(=O)N2CCN(Cc3cccc(OC)c3)CC2)cc1	none
COc1ccc(-c2nc(CSCC(=O)N3CCC4(CC3)OCCO4)c(C)o2)cc1OC	none
COc1cccc(CN2CCN(Cc3cccc(Cl)c3)CC2)c1	MITF inh 70 | MITF confirm inactive | AS interf ctr inactive
Cc1cc(C)n2nc(CCCc3nn4c(C)cc(C)nc4[n+]3C)[n+](C)c2n1	none

Source: PubChem
